Screen size: about 5,500 compounds; about 2,000 (36%) were called active. Inconclusive results (about 18%) are left out. Rule as the data show it: active = normalized growth mostly below about 0.91 (no sharp cut-off); inconclusive = no clear call, values can overlap the other calls; inactive = mostly above about 0.92. Some of the results follow.
Assay: chemical genetic growth profiling, strain panel (AID 1159580);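 also: tested at 20 µM; growth read once vehicle control cultures reached saturation at 30 °C; 1 = growth at the plate median or of vehicle wells; lower values mean less growth of the strain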
Settings: growth OD

Measured: normalized growth

CC(=O)N[C@@H](CC(C)C)C(=O)O
inactive: S. cerevisiae deletion strains, locus YJR066W, strain TOR1, hits give low values 1.02 | S. cerevisiae deletion strains, locus YJR075W, strain HOC1, hits give low values 0.992 | S. cerevisiae deletion strains, locus YKL009W, strain mrt4, hits give low values 0.962 | S. cerevisiae deletion strains, locus YKL068W, hits give low values 0.977 | S. cerevisiae deletion strains, locus YKL085W, strain MDH1 (second series), hits give low values 0.972 | S. cerevisiae deletion strains, locus YKL085W, strain MDH1, hits give low values 0.972 | S. cerevisiae deletion strains, locus YKL160W, strain elf1, hits give low values 0.977 | S. cerevisiae deletion strains, locus YKL190W, strain CNB1, hits give low values 0.987 | S. cerevisiae deletion strains, locus YKR001C, strain vps1, hits give low values 1 | S. cerevisiae deletion strains, locus YKR026C, strain gcn3, hits give low values 0.979 | S. cerevisiae deletion strains, locus YKR091W, strain srl3, hits give low values 1 | S. cerevisiae deletion strains, locus YLL001W, strain dnm1, hits give low values 0.944 | S. cerevisiae deletion strains, locus YLL026W, hits give low values 0.985 | S. cerevisiae deletion strains, locus YLL041C, strain sdh2, hits give low values 0.995 | S. cerevisiae deletion strains, locus YLR027C, strain aat2, hits give low values 0.992 | S. cerevisiae deletion strains, locus YLR039C, strain RIC1, hits give low values 0.958 | S. cerevisiae deletion strains, locus YLR058C, strain SHM2, hits give low values 0.989 | S. cerevisiae deletion strains, locus YLR102C, strain apc9, hits give low values 0.988 | S. cerevisiae deletion strains, locus YLR113W, strain HOG1, hits give low values 1.05 | S. cerevisiae deletion strains, locus YLR221C, strain rsa3, hits give low values 1 | S. cerevisiae deletion strains, locus YLR258W, strain gsy2, hits give low values 0.997 | S. cerevisiae deletion strains, locus YLR262C, strain YPT6 (second series), hits give low values 0.983 | S. cerevisiae deletion strains, locus YLR262C, strain YPT6, hits give low values 0.954 | S. cerevisiae deletion strains, locus YLR268W, strain sec22, hits give low values 0.985 | S. cerevisiae deletion strains, locus YLR320W, strain mms22, hits give low values 1.02 | S. cerevisiae deletion strains, locus YLR330W, strain CHS5, hits give low values 0.972 | S. cerevisiae deletion strains, locus YLR342W, strain FKS1 (second series), hits give low values 0.973 | S. cerevisiae deletion strains, locus YLR342W, strain FKS1, hits give low values 0.984 | S. cerevisiae deletion strains, locus YLR357W, strain rsc2, hits give low values 0.99 | S. cerevisiae deletion strains, locus YLR370C, strain arc18, hits give low values 0.982 | S. cerevisiae deletion strains, locus YLR371W, strain rom2, hits give low values 0.982 | S. cerevisiae deletion strains, locus YLR384C, strain iki3, hits give low values 0.976 | S. cerevisiae deletion strains, locus YLR418C, strain cdc73, hits give low values 0.978 | S. cerevisiae deletion strains, locus YML016C, strain PPZ1, hits give low values 0.992 | S. cerevisiae deletion strains, locus YML032C, strain rad52, hits give low values 1 | S. cerevisiae deletion strains, locus YML120C, strain ndi1, hits give low values 0.976 | S. cerevisiae deletion strains, locus YML124C, strain tub3, hits give low values 0.995 | S. cerevisiae deletion strains, locus YMR058W, strain fet3, hits give low values 0.982 | S. cerevisiae deletion strains, locus YMR078C, strain ctf18, hits give low values 0.984 | S. cerevisiae deletion strains, locus YMR125W, strain sto1, hits give low values 0.994 | S. cerevisiae deletion strains, locus YMR129W, hits give low values 0.998 | S. cerevisiae deletion strains, locus YMR205C, strain PFK2, hits give low values 0.992 | S. cerevisiae deletion strains, locus YMR223W, strain ubp8, hits give low values 0.968 | S. cerevisiae deletion strains, locus YMR231W, strain pep5, hits give low values 0.991 | S. cerevisiae deletion strains, locus YMR263W, strain SAP30, hits give low values 0.998 | S. cerevisiae deletion strains, locus YMR307W, strain GAS1, hits give low values 0.982 | S. cerevisiae deletion strains, locus YNL067W, strain RPL9B, hits give low values 1.03 | S. cerevisiae deletion strains, locus YNL071W, strain lat1, hits give low values 1.01 | S. cerevisiae deletion strains, locus YNL183C, strain NPR1, hits give low values 0.958 | S. cerevisiae deletion strains, locus YNL209W, strain ssb2, hits give low values 0.99 | S. cerevisiae deletion strains, locus YNL233W, strain BNI4, hits give low values 1.04 | S. cerevisiae deletion strains, locus YNL248C, strain rpa49, hits give low values 0.989 | S. cerevisiae deletion strains, locus YNL250W, strain rad50, hits give low values 0.96 | S. cerevisiae deletion strains, locus YNL271C, strain bni1, hits give low values 0.979 | S. cerevisiae deletion strains, locus YNL298W, strain CLA4, hits give low values 0.976 | S. cerevisiae deletion strains, locus YNL307C, strain MCK1, hits give low values 0.991 | S. cerevisiae deletion strains, locus YNL322C, strain KRE1 (second series), hits give low values 0.991 | S. cerevisiae deletion strains, locus YNR049C, strain mso1, hits give low values 0.988 | S. cerevisiae deletion strains, locus YNR052C, strain pop2, hits give low values 0.986 | S. cerevisiae deletion strains, locus YOL006C, strain TOP1, hits give low values 1.1 | S. cerevisiae deletion strains, locus YOL012C, strain htz1 1.43 | S. cerevisiae deletion strains, locus YOL147C, strain pex11, hits give low values 0.98 | S. cerevisiae deletion strains, locus YOR001W, strain rrp6, hits give low values 0.971 | S. cerevisiae deletion strains, locus YOR061W, strain CKA2, hits give low values 0.986 | S. cerevisiae deletion strains, locus YOR069W, strain VPS5, hits give low values 0.982 | S. cerevisiae deletion strains, locus YOR070C, strain gyp1, hits give low values 1 | S. cerevisiae deletion strains, locus YOR080W, strain dia2, hits give low values 0.982 | S. cerevisiae deletion strains, locus YOR083W, strain WHI5, hits give low values 0.976 | S. cerevisiae deletion strains, locus YOR106W, strain vam3, hits give low values 0.974 | S. cerevisiae deletion strains, locus YOR136W, strain idh2, hits give low values 0.992 | S. cerevisiae deletion strains, locus YOR144C, strain elg1, hits give low values 0.996 | S. cerevisiae deletion strains, locus YOR184W, strain ser1, hits give low values 0.983 | S. cerevisiae deletion strains, locus YOR231W, strain MKK1, hits give low values 1.02 | S. cerevisiae deletion strains, locus YOR265W, strain rbl2, hits give low values 0.998 | S. cerevisiae deletion strains, locus YOR270C, strain vph1, hits give low values 0.996 | S. cerevisiae deletion strains, locus YOR290C, strain snf2, hits give low values 1.01 | S. cerevisiae deletion strains, locus YOR316C, strain cot1, hits give low values 1 | S. cerevisiae deletion strains, locus YPL051W, strain arl3, hits give low values 0.992 | S. cerevisiae deletion strains, locus YPL078C, strain atp4, hits give low values 0.955 | S. cerevisiae deletion strains, locus YPL106C, strain sse1, hits give low values 0.994 | S. cerevisiae deletion strains, locus YPL240C, strain hsp82, hits give low values 0.979 | S. cerevisiae deletion strains, locus YPL256C, strain CLN2, hits give low values 1.04 | S. cerevisiae deletion strains, locus YPR119W, strain clb2, hits give low values 0.99 | S. cerevisiae deletion strains, locus YPR141C, strain kar3, hits give low values 0.974 | S. cerevisiae deletion strains, locus YPR163C, strain tif3, hits give low values 0.977 | S. cerevisiae deletion strains, locus YPR167C, strain met16, hits give low values 0.985 | S. cerevisiae deletion strains, strain wtn01, hits give low values 0.991 | S. cerevisiae strains, strain wild type, hits give low values 0.999

Source: PubChem BioAssay AID1159580 (chemical genetic matrix, 2015)
